Assay results reported in PubChem BioAssay AID504334 (NMMLSC, 2011).
Several values for one entry are separate records, joined by “and”; a condition that tells them apart may be missing. Equal values may be shown once. Activity calls are given as the source filed them.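 Rule for the calls: active = response relative to DMSO over 150%; inconclusive = yeast strain with under 70 recorded events; inactive = the rest.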

Assay: yeast AGP1-GFP fluorescence change, single-dose confirmation – cell-based, flow cytometry, S. cerevisiae, cherry pick set 3 (AID 504334);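 note: median GFP fluorescence per well by flow cytometry over the all cells gate; ratio of sample to mean DMSO control signal so DMSO = 100% not 0%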
Conditions: S. cerevisiae AGP1-GFP strain, 3 h, at 10 µM, active compounds read high

Percent response vs DMSO, inactive:
COc1ccccc1Nc1nc(NCCC(C)C)nc(N)c1[N+](=O)[O-] 104%
CC1=NNC(=O)/C1=C\c1cn(-c2ccccc2)nc1-c1ccc(F)cc1 108%
COCC(C)NC(=O)CCS(=O)(=O)c1nc(-c2ccc(OC)cc2)cc(C(F)(F)F)n1 (centres undefined) 98.4% and 101%
Cc1ccc2c(C)ccc(O)c2n1 102%
COC1=C/C(=C/c2c(N)n3cc(C)sc3nc2=O)C=CC1=O 100%
COc1cccc(NC(=O)CC(C)=O)c1 98.8%
Cc1ccc(C)c(Nc2ncnc(N)c2[N+](=O)[O-])c1 102%
CC1=CN2C(=N)/C(=C/c3ccc(C)o3)C(=O)N=C2S1 98.1%
C=CCNc1nc(N)c([N+](=O)[O-])c(Nc2cccc(Cl)c2)n1 92.1%
C/C(=C\C(=O)c1ccc(Cl)cc1)Nc1ccc(Br)cc1 99.8%
C/C(=N\NC(=O)c1ccccc1)c1ccccc1F 105%
Nn1cnc2c(c1=O)C1(CCCCC1)Cc1ccccc1-2 94.1%
COc1cccc2c(Cl)c(CCCl)c(C)nc12 99.8%
COc1ccc(N/C=C/C(=O)c2ccc(Cl)cc2)cc1 98.1%
O=C1c2ccccc2C(=O)c2c1cccc2N(CCO)CCO 98.8%
Cc1cc(C)c2ccc(C(=O)O)nc2c1O 97.4%
CC(=O)Nc1ccc(-c2nc3ccccc3o2)cc1 96.8%
CCc1sc(C(=O)Nc2nc(-c3ccccn3)cs2)cc1C 111%
Cc1ccc(Nc2cc(=O)[nH]c(=O)[nH]2)cc1C 95.8%
O=C(Nc1ccccc1)ON=C1c2ccccc2-c2ccccc21 97.8%
NC(=O)c1ccnc2c(O)cccc12 100%
COc1cccc2c(=O)c(C(=O)O)c[nH]c12 94.1%
Nc1c(O)ccc2c1C(=O)c1ccccc1C2=O 110%
Cn1c(NCCO)nc2c(c1=O)C1(CCCCC1)Cc1ccccc1-2 104%
CC1=CN2C(=N)/C(=C/c3ccco3)C(=O)N=C2S1 97.1%
COc1ccc(-c2cc(C(F)(F)F)nc(S(C)(=O)=O)n2)cc1OC 106% and 113%
CCCC(=O)Nn1cnc2c(c1=O)C1(CCCCC1)Cc1ccccc1-2 102%
CCC(C)Nc1nc(N)c([N+](=O)[O-])c(Nc2ccccc2OC)n1 (centres undefined) 104%
COc1ccccc1-c1cc(C(F)(F)F)nc(S(=O)(=O)CCCC(=O)O)n1 110%
C/C(=C\C(=O)c1ccccc1)Nc1ccc(O)cc1 98.4%
Cc1ccc(Nc2nc(N)[nH]c(=O)c2N=O)cc1 101%
COc1ccccc1Nc1nc(NCC(C)C)nc(N)c1[N+](=O)[O-] 101%
CSc1nc(S(C)(=O)=O)nc2[nH]c(=O)[nH]c12 103%
C/C(=C\C(=O)c1ccc(C)cc1)Nc1cccc(O)c1 101%
CC(=O)CC(=O)Nc1ccc(C(N)=O)cc1 100%
CCCC(=O)Nn1cnc2c(c1=O)C1(CCCC1)Cc1ccccc1-2 101%
Oc1c(Br)cc(Br)c2cccnc12 109%
COc1ccccc1-c1cc(C(F)(F)F)nc(S(=O)(=O)CCCC(=O)NC(C)C)n1 104% and 99.8%
FC(F)Oc1cccc2cccnc12 96.4%
